Measurements as given in PubChem BioAssay AID1159580 (chemical genetic matrix, 2015).
The whole screen tested about 5,500 compounds, of which about 2,000 (36%) were called active. Not shown: some 18% with an inconclusive outcome. Cut-off read from the data, not from the text of the source: active = normalized growth mostly below about 0.91 (no sharp cut-off); inconclusive = no clear call, values can overlap the other calls; inactive = mostly above about 0.92. The list shows a part of the results.

Experiment: chemical genetic growth profiling, strain panel (AID 1159580);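 note: tested at 20 µM; growth read once vehicle control cultures reached saturation at 30 °C; 1 = growth at the plate median or of vehicle wells; lower values mean less growth of the strain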
Conditions: growth OD
[1] = S. cerevisiae deletion strains, locus YAL013W, strain DEP1, hits give low values
[2] = S. cerevisiae deletion strains, locus YBR229C, strain ROT2, hits give low values
[3] = S. cerevisiae deletion strains, locus YCL061C, strain MRC1, hits give low values
[4] = S. cerevisiae deletion strains, locus YDL101C, strain DUN1, hits give low values
[5] = S. cerevisiae deletion strains, locus YDR150W, strain NUM1, hits give low values
[6] = S. cerevisiae deletion strains, locus YEL061C, strain CIN8, hits give low values
[7] = S. cerevisiae deletion strains, locus YGR078C, strain PAC10, hits give low values
[8] = S. cerevisiae deletion strains, locus YHR030C, strain SLT2, hits give low values
[9] = S. cerevisiae deletion strains, locus YHR087W, strain rtc3, hits give low values
[10] = S. cerevisiae deletion strains, locus YJL187C, strain SWE1, hits give low values
[11] = S. cerevisiae deletion strains, locus YJR043C, strain POL32, hits give low values
[12] = S. cerevisiae deletion strains, locus YJR075W, strain HOC1, hits give low values
[13] = S. cerevisiae deletion strains, locus YLR039C, strain RIC1, hits give low values
[14] = S. cerevisiae deletion strains, locus YLR058C, strain SHM2 (second series), hits give low values
[15] = S. cerevisiae deletion strains, locus YLR085C, strain ARP6, hits give low values
[16] = S. cerevisiae deletion strains, locus YLR262C, strain YPT6, hits give low values
[17] = S. cerevisiae deletion strains, locus YML094W, strain GIM5, hits give low values
[18] = S. cerevisiae deletion strains, locus YMR219W, strain ESC1, hits give low values
[19] = S. cerevisiae deletion strains, locus YMR263W, strain SAP30, hits give low values
[20] = S. cerevisiae deletion strains, locus YNL128W, strain TEP1, hits give low values
[21] = S. cerevisiae deletion strains, locus YNL153C, strain GIM3, hits give low values
[22] = S. cerevisiae deletion strains, locus YNL298W, strain CLA4 (second series), hits give low values
[23] = S. cerevisiae deletion strains, locus YNL322C, strain KRE1, hits give low values
[24] = S. cerevisiae deletion strains, locus YNR030W, strain Alg12, hits give low values
[25] = S. cerevisiae deletion strains, locus YOL006C, strain TOP1, hits give low values
[26] = S. cerevisiae deletion strains, locus YPL055C, strain LGE1, hits give low values
[27] = S. cerevisiae deletion strains, locus YPL241C, strain CIN2, hits give low values
[28] = S. cerevisiae deletion strains, locus YPR135W, strain CTF4, hits give low values
[29] = S. cerevisiae strains, strain wild type, hits give low values

Measured: normalized growth

CCOC(=O)Cn1c(=O)c(C#N)cn(C(C)C)c1=O
inactive: [1] 1.01 | [2] 1.01 | [3] 0.993 | [4] 1.02 | S. cerevisiae deletion strains, locus YDL134C, strain PPH21, hits give low values 1.01 | [5] 1.02 | [6] 0.988 | [7] 1.01 | [8] 1.03 | [9] 1 | [10] 1 | [11] 0.998 | [12] 1.02 | [13] 1.02 | [14] 1.01 | [15] 0.976 | [16] 1.01 | [17] 1 | [18] 1.01 | [19] 1 | [20] 0.98 | [21] 1 | [22] 1.04 | [23] 1.01 | [24] 1.02 | [25] 1.03 | [26] 0.984 | [27] 1.02 | [28] 1.02 | [29] 1.01

CCCn1c(=O)c(C#N)cn(-c2ccc(Cl)cc2)c1=O
active: [10] 0.93 | [13] 0.759
inactive: [1] 1.01 | [2] 0.986 | [3] 1.01 | [4] 0.991 | [5] 1.02 | [6] 0.97 | [7] 0.996 | S. cerevisiae deletion strains, locus YGR229C, strain SMI1, hits give low values 0.997 | [8] 0.937 | [9] 0.977 | [11] 1.02 | [12] 1.01 | [14] 0.986 | [15] 0.893 | [16] 0.821 | [17] 0.963 | [18] 0.99 | [19] 1 | [21] 1 | [22] 0.961 | [23] 0.979 | [24] 0.99 | [25] 0.924 | [26] 1.04 | [27] 0.982 | [28] 1.03

CC(C)n1cc(C#N)c(=O)n(Cc2ccccc2)c1=O
inactive: [1] 0.992 | [2] 0.994 | [3] 0.991 | [4] 1.02 | [5] 0.923 | [6] 1 | [7] 0.991 | [8] 0.983 | [9] 0.989 | [10] 0.977 | [12] 0.999 | [13] 1.01 | [14] 1 | [15] 0.999 | [16] 1.04 | [17] 0.988 | [18] 1 | [19] 0.967 | [20] 0.994 | [21] 0.984 | [22] 1.05 | [23] 0.996 | [24] 1.01 | [26] 0.979 | [27] 1 | [28] 0.994 | [29] 1.01
